This passage reports growth results from PubChem BioAssay (NCI).

About 83,000 compounds went through this panel and 20% of them were active in at least one assay; those are over-represented in the sample as a whole.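 Cell lines were cultured in 96-well plates, exposed to a single compound concentration, and assessed for percent growth 48 hours later.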 A number with no mark means an inactive call. Active and inactive are the calls of the source. How the source made its calls: active means growth percent below 10; inactive means the rest.

What all share (assay): NCI-60 one-dose screen, 48 h (100 = growth as untreated, 0 = no growth, -100 = all killed)
What all share (details): 10 µM unless noted

Test [1] deals with NCI-H23 lung.
The test system of test [2] is NCI-H226 lung.
Test [3] concerns NCI-H322M lung.
The subject of test [4] is HOP-62 NSCLC.
In test [5] the test system is NCI-H460 lung.
For test [6], the system named is HOP-92 NSCLC.
The test system of test [7] is NCI-H522 lung.
The subject of test [8] is A549/ATCC NSCLC.
In test [9] the test system is 786-0 renal.
Test [10] deals with COLO 205 colon.
For test [11], the system named is DU-145 prostate.
Test [12] has as its system K-562 leukemia.
For test [13], the system named is MALME-3M melanoma.
In test [14] the test system is MDA-MB-231 breast.
The subject of test [15] is RXF 393 renal.
The test system of test [16] is SF-268 CNS.
Test [17] has as its system SF-295 CNS.
Test [18] relates to SF-539 CNS.
The subject of test [19] is UACC-257 melanoma.
Test [20] concerns M14 melanoma.

For the compound `COc1cc(-c2nc3ccc(C)cc3[nH]2)ccc1OCC(=O)N=Nc1c(O)[nH]c2ccc(Cl)cc12`, the growth in test [1] is 23.2%; in test [2], 86.8%; in test [3] it was 36.9%; in test [4] it was 18.3%; in test [5], -56.1% (active); in [6], 2.42% (active). The growth in [7] was 20.6%; in test [8], 29.7%; in [9], -82.5% (active); in test [10], -15.9% (active); in [11], 22.9%; in test [12], -39.3% (active). Also, the growth is -26.9% (active) in test [13]; -61.6% (active) in test [14]; -40.7% (active) in test [15]; 31.4% in [16]; -7.5% (active) in test [17]; -80% (active) in [18]. For the same compound, the results for the growth in test [19] and in test [20] were 39.4% and 3.17% (active), respectively.

As for `COc1ccc2c(c1)c(-c1nc(-c3cn(C)c4ncccc34)cs1)cn2CCO`, the growth in test [1] was 89.4%; in test [2] it was 70.1%; in test [3], 77.7%; in [4] it was 81.2%; in [5], 74.9%; in [6], 70.4%. Besides, the growth in [7] was 60.5%; in test [8], 79.8%; in test [9], 80%; in test [10], 81.2%; in test [11], 90.9%; in test [12], 25.2%. Also, the growth in [13] was 110%; in test [14], 57%; in test [15], 84.6%; in [16], 91.1%; in test [17], 74.1%; in test [18] it was 75%. The results for the growth in test [19] and in test [20] were 92.4% and 75.1%, respectively.

Regarding `CCN1C(=S)N(CC)C2C1NC(=S)N2/N=C/C=C/c1ccccc1OC` (stereo not given), the growth in test [1] was 24.1%; in [2], 57%; in [3] it was 45.2%; in test [4], 39.2%; in test [5] it was 6.8% (active); in test [6] it was 74.6%. Moreover, the growth was -11.3% (active) in test [7]; 17.7% in test [8]; 35.6% in [9]; 10% in test [10]; 13.9% in [11]; 10.2% in test [12]. Further, the growth in test [13] is 53.5%; in test [14] it was 11.5%; in test [15], 20.4%; in [16], 56.4%; in test [17], 12.4%; in test [18], -18.5% (active). Also, the values for the growth in [19] and in test [20] were 53.6% and 10.3%, respectively.

Turning to `CC/C=C\C/C=C/C=C1/C(=O)C=C[C@@H]1C/C=C\CCCC(=O)OC`, the growth in test [1] was 24.9%; in test [2] it was 55.7%; in test [3], 95.8%; in [4], 36.1%; in test [5], 76.2%; in [6] it was 42.4%. For the same compound, the growth in test [7] is -32.3% (active); in test [8], 80.8%; in test [9], -15% (active); in test [10], 14.1%; in test [11], 40.1%; in test [12] it was 2.34% (active). The growth in [13] was 35%; in [14], 4.18% (active); in test [15] it was 32.9%; in test [16] it was 21.9%; in [17], 81.8%; in [18], 26.8%. Moreover, the growth in test [19] is 66.5%; in test [20], 32.1%.

In the case of `COc1ccc2nc(Cl)c(/C=C/C(=O)c3ccc(NC(=O)CSc4nnc(-c5ccc(Cl)c(Cl)c5)n4-c4ccccc4)cc3)cc2c1`, the growth is 96.5% in test [1]; 96.8% in [2]; 93.6% in [3]; 83.2% in [4]; 97.7% in [5]; 67.8% in [6]. Further, the growth in test [7] is 74.1%; in test [8], 69.7%; in test [9], 92.3%; in test [10], 101%; in [11], 98.2%; in test [12], 87.2%. For the same compound, the growth in [13] was 92.3%; in [14], 89.3%; in test [15] it was 91.8%; in test [16], 89.1%; in test [17], 94%; in [18], 105%. In addition, the growth in test [19] is 81.1%; in test [20], 91.7%.

`Fc1ccc(CNc2c3ccccc3nc3ccccc23)cc1`: the growth in [1] is 31.6%; in [2] it was 51.8%; in [3] it was 38.5%; in test [4], 43%; in test [5], 8.85% (active); in test [6], 17.2%. Also, the growth was 52.4% in [7]; 23.7% in [8]; 27.6% in [9]; 7.53% (active) in [10]; 34.9% in test [11]; 4.79% (active) in test [12]. The growth in [13] is 25.7%; in test [14], 38.3%; in [15] it was 0.247% (active); in test [16], 53.3%; in test [17] it was 27.6%; in test [18] it was 13.1%. In addition, the growth was 36% in [19] and 34.4% in test [20].

For the compound `C[Se]C(=O)CC1=C2C=C(F)C=CC2/C(=C\c2ccc(S(C)=O)cc2)C1C` (stereo not given), the growth was 13.5% in [1]; 1.21% (active) in [2]; 14.1% in test [3]; -24.3% (active) in [4]; -1% (active) in test [5]; -41.4% (active) in test [6]. The growth in test [7] is 12.9%; in [8] it was -60.1% (active); in test [9], 3.8% (active); in test [10] it was -17.4% (active); in [11], -50.5% (active); in test [12], 28.6%. In addition, the growth in test [13] is -68.7% (active); in test [14], -46% (active); in [15], 6.68% (active); in test [16], -28.2% (active); in test [17], 11.3%; in [18], -30.3% (active). Also, the growth is -21.5% (active) in [19] and 7.44% (active) in test [20].

Take `CCN(CC)CCN(CCN(CC)CC)c1ccccc1`: the growth in test [1] is 93%; in [2], 94.6%; in test [3] it was 103%; in [4] it was 98.5%; in test [5] it was 107%; in [6] it was 67.3%. The growth in test [7] was 79%; in test [8] it was 93.1%; in [9], 67.4%; in test [10], 97.8%; in [11], 109%; in test [12], 93%. Further, the growth was 110% in test [13]; 89.6% in test [14]; 90.8% in [15]; 97.7% in test [16]; 111% in test [17]; 87.6% in [18]. Moreover, the growth was 93.1% in [19] and 82.3% in [20].
